SMARCA2 activ: SMARCA2 function activation, primary screen; MG213 cells, MMTV-luciferase reporter, dexamethasone, overnight; activation, % at 9.1 µM; 370,000 compounds, 1% hits; in the data active means activation above about 7.8%;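 further: 0% = vehicle wells and 100% = reference activator wells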
ssDAF12 agonist: activators of S. stercoralis DAF-12 nuclear receptor; AID 652126; 370,000 compounds, 1% hits; HEK293 ssDAF-12/GRIP1 lit1-tk-luc reporter, luminescence; % of 3 µM dafachronic acid response; activation, % at 6.8 µM;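 active means activation above the mean over all tested compounds plus 3 SD, cut at about 0.9% in these data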;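 further: 0% = DMSO-only wells and 100% = 3 µM delta7-dafachronic acid wells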
DAX1 StAR inh: blocks DAX1 repression of SF-1 activated StAR promoter. HEK293T StAR-luciferase reporter, SF-1/DAX-1 repression relief. inhibition, % at 6.8 µM. 370,000 compounds, 1.1% hits. AID 652010;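 active means inhibition above the mean over all tested compounds plus 3 SD, cut at about 3.6% in these data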;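 further: 0% = DAX-1 cells with DMSO and 100% = cells lacking DAX-1 with DMSO; higher inhibition means more luminescence from relief of DAX-1 repression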
hgDAF12 agonist: activates the H. glycines DAF-12 receptor ligand-binding domain. HEK293 GAL4-hgDAF12 UAS-luciferase reporter, agonist luminescence; normalized to butyrate control. activation, % at 6.8 µM. 370,000 compounds, 1.8% hits;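 active means activation above a cutoff set at the mean of all screened compounds plus 3 SD, cut at about 10% in these data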;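 further: 0% = DMSO wells and 100% = sodium butyrate wells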
hcDAF-12 act: H. contortus DAF-12 activation, primary screen | HEK293 hcDAF-12 lit1-tk-luc reporter, luminescence; 0% DMSO, 100% Δ7-dafachronic acid | activation, % at 6.8 µM | 370,000 compounds, 1.4% hits;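 active means activation above the mean of all tested compounds plus 3 SD, cut at about 5.5% in these data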;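 further: 100% = response to 3 µM Δ7-dafachronic acid high control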
SMARCA2 conf: confirmation of SMARCA2 (BRM) function activators | shares compounds with SMARCA2 activ | MG213 cells, MMTV-luciferase with dexamethasone, luminescence, overnight; MG213 cells expressing E1A, Rb sequestered; DMSO wells 0%, reference activator 100% | activation, % at 9.1 µM | 3,500 compounds, 30% hits | AID 652260;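 active means activation above its plate's cutoff, the mean activation of tested wells plus 3 SD, cut at about 7.9% in these data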
GAL4-VP16 Luc: GAL4-VP16 reporter activation counter-screen | shares compounds with SMARCA2 activ | HEK293 GAL4-VP16 pG5luc reporter, luciferase luminescence; scaled: DMSO wells 0%, SAHA wells 100% | activation, % at 9.1 µM | 3,500 compounds, 41% hits | AID 686939;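 active means activation above the solvent-only control well mean plus 3 SD, averaged across control plates, cut at about 5.2% in these data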
An asterisk follows results filed as active; nt = no result given. This is a sample that favours compounds with a hit; in the whole collection about 4.2% have one here.

SMILES	SMARCA2 activ	ssDAF12 agonist	DAX1 StAR inh	hgDAF12 agonist	hcDAF-12 act	SMARCA2 conf	GAL4-VP16 Luc
COc1cc2c(cc1NC(=O)c1ccco1)CCCC2	10.3*	-0.4	1.0	6.5	5.7*	7.9*	11.2*
CCOC(=O)[C@]12CCCC=C1N(CCc1ccc(OC)c(OC)c1)C(=O)[C@H](CC(=O)NCCCCc1ccccc1)C2	-6.2	-1.1	-0.3	-2.9	0.5	nt	nt
O=C(CSc1nc2ccccc2nc1N1CCCC1)N1CCN(c2cccc(C(F)(F)F)c2)CC1	5.2	-1.2	-0.4	-0.2	-0.6	nt	nt
O=C(CNC(=O)c1ccc(Cl)cc1)OCC(=O)c1ccccc1	0.1	-1.6	0.4	1.4	1.0	nt	nt
CCOC(=O)CC[C@@H]1CC[C@]2(CCCN(Cc3ccc(OC)cc3)C2)O1	0.8	-1.4	0.4	-1.4	-1.7	nt	nt
CC(=O)Nc1cccc(-c2ccnc3c2CC(C(=O)NCCC(F)(F)F)O3)c1 (stereo unspecified)	-2.8	-1.1	0.6	0.4	-1.5	nt	nt
COC(=O)[C@]12C[C@H](CC(=O)N3CCSCC3)C(=O)N(Cc3ccccc3)C1=C[C@H](COCc1ccccc1)O[C@@H]2C	-4.9	-1.6	-1.0	2.0	0.4	nt	nt
COc1ccc(C(=O)C2(C(=O)Nc3cc(C)cc(C)c3)CC(c3ccccn3)=NO2)cc1 (stereo unspecified)	-3.0	-0.6	0.4	7.4	1.2	nt	nt
CC(=O)Nc1ccc(C(=O)OCC(=O)N2CCCC2=O)cc1	8.9*	-1.1	-0.4	-0.7	1.2	0.5	1.2
COc1ccccc1-c1cnc(C(O)c2ccc(C)cc2)[nH]1 (stereo unspecified)	0.1	-1.6	1.2	5.3	1.4	nt	nt
CN1CCSc2ccc(C(=O)NCc3ccccc3F)cc21	2.4	0.1	1.4	6.1	0.9	nt	nt
Cn1c(SC2CCCC2)nnc1-c1ccco1	-0.1	-0.8	0.9	4.3	1.4	nt	nt
CCCCN1CN2Cc3ccc(C)cc3C2CS1(=O)=O (stereo unspecified)	-3.3	-0.7	1.2	-2.0	-0.6	nt	nt
C[C@@H]1CCCN1c1ccc2c(c1)O[C@H]1CCN(C1)S2(=O)=O	-2.3	-0.5	0.1	2.5	-2.5	nt	nt
CCN(CC)C(=O)CSc1nc(N)c(C(=O)Nc2ccc(OC)cc2)s1	-0.2	-1.1	-0.1	0.1	-3.5	nt	nt
O=C(Nc1cccc(F)c1)c1ccc(-c2ccccc2C(F)(F)F)o1	0.9	-1.6	-0.3	0.2	-1.0	nt	nt
COc1ccc(C=NN(C)C(=O)Nc2cccc(Cl)c2)cc1OC	1.9	-1.8	-1.1	1.5	-2.4	nt	nt
CC(=O)N/C(N)=N/c1nc(=O)c2ccccc2s1	8.2*	0.1	0.9	3.4	0.8	13.1*	8.9*
Cn1c(SCc2cccc(F)c2)nnc1-c1ccccn1	9.9*	-1.0	0.6	3.7	0.1	6.9	6.3*
CCc1ccccc1OCC(=O)OCC(=O)Nc1cc(C)on1	8.3*	-1.0	3.8*	3.5	-1.0	-2.1	0.4
CCN1CCc2nc(NC(=O)c3ccc4c(c3)OCCO4)sc2C1	8.7*	-1.3	2.6	8.5	1.4	6.8	10.7*
COc1ccc(C2=NN(C(=O)c3ccco3)C(c3cccs3)C2)cc1OC (stereo unspecified)	11.6*	-1.4	-1.5	1.2	-2.9	18.2*	4.5
COc1ccc(S(=O)(=O)N2CCCC2)cc1NC(=O)c1ccccc1	8.1*	-0.6	0.0	-0.1	-1.0	0.3	1.6
CCCOc1cccc(OCC(=O)Nc2nc3ccccc3[nH]2)c1	-2.2	-0.8	-0.1	-0.8	1.8	nt	nt
COc1ccc(NC(=O)C2CCCN(S(=O)(=O)c3ccc4[nH]c(=O)ccc4c3)C2)cc1OC (stereo unspecified)	14.8*	-0.5	0.2	0.5	2.0	-5.5	1.3
SMILES	SMARCA2 activ	ssDAF12 agonist	DAX1 StAR inh	hgDAF12 agonist	hcDAF-12 act	SMARCA2 conf	GAL4-VP16 Luc
O=C(NC1=NCCS1)c1ccncc1	1.2	-1.0	0.1	4.0	-0.5	nt	nt
O=C(COC(=O)c1ccccc1NCCO)Nc1ccc(S(=O)(=O)NC2=NCCCCC2)cc1	11.4*	-1.4	0.3	-2.8	-2.5	0.1	0.8
Cc1ccc(C(=O)c2ccc(C)cc2)cc1	1.5	-1.4	-0.1	5.5	0.7	nt	nt
Cc1nc(-c2ccc(NC(=O)C3CC3)cc2)cs1	8.2*	-0.4	1.6	9.4	2.9	9.7*	8.9*
COC(=O)[C@]12C[C@H](CC(=O)NCC34CC5CC(CC(C5)C3)C4)C(=O)N(Cc3ccco3)C1=C[C@H](COCc1ccccc1)O[C@@H]2C	-2.1	-1.1	-0.4	-0.3	-2.8	nt	nt
O=C(CN1C(=O)S/C(=C/C=C/c2ccccc2)C1=O)Nc1ccc(C(=O)O)cc1	12.2*	-0.2	0.3	3.8	-0.6	0.7	0.5
COc1ccc(-c2cc(-c3nnc4sc(-c5cccs5)nn34)[nH]n2)cc1	8.5*	-1.1	0.6	5.5	0.0	7.0	8.1*
CN(Cc1ccccc1)C(c1ccnc2ccccc12)c1nnnn1-c1ccc2c(c1)OCCO2 (stereo unspecified)	-3.3	-0.8	-1.1	-0.4	-0.3	nt	nt
O=C1NC[C@H](Cc2ccccc2)N(C[C@@H]2CCCN2C[C@H](Cc2ccc(O)cc2)N2C[C@H](Cc3ccccc3)N(CCc3ccccc3)C(=O)C2=O)C1=O	5.4	-0.7	0.2	-2.1	0.7	nt	nt
Cc1cc2oc3cc(NCCC4CCCN4C)ccc3c(=O)c2cc1C (stereo unspecified)	8.8*	-0.5	1.4	-0.5	0.7	21.4*	8.7*
COCCn1c(=O)[nH]c2cc(C(=O)Nc3nnc(C)s3)ccc21	8.2*	-0.8	0.6	5.5	0.9	4.4	2.8
COc1ccccc1/C=C/C(=O)c1ccc(Cl)cc1	-0.3	-1.3	-0.5	3.6	-1.0	nt	nt
O=C(Nc1ccc(Cl)cn1)c1ccc([N+](=O)[O-])o1	10.8*	-1.5	-2.4	-3.9	-2.0	13.8*	3.9
O=C(Nc1cccc(Cl)c1)OC1CCC12CCC(c1ccccc1)CC2 (stereo unspecified)	-0.9	-1.6	-1.1	-0.6	1.1	nt	nt
COc1cccc(N2CCN(c3nc(-c4ccccc4C)cc(=O)[nH]3)CC2)c1	13.3*	-0.7	0.0	8.1	2.2	36.0*	1.3
CCCC(=O)Nc1nnc(SCC)s1	8.5*	-1.1	-0.5	2.2	-0.7	2.5	1.6
CC(C)C[C@@H](CSc1ccc(Br)cc1)N1CCN(C)CCC1=O	8.2*	-0.2	2.0	5.1	2.7	9.0*	9.2*
CN(C)c1ccc(CNn2cnnc2SCc2ccccc2F)cc1	10.1*	-1.3	0.3	3.5	1.1	2.0	3.0
Cc1cc(C)cc(NC(=O)Nc2ccc(Cl)cn2)c1	-0.7	-1.0	-0.2	1.3	0.9	nt	nt
Cc1cccc(C)c1N1C(=O)c2ccccc2NC(=O)C1C(=O)NCc1ccco1 (stereo unspecified)	-2.3	-1.6	-1.1	-1.5	-1.2	nt	nt
Cc1ccc(C(=O)N2CCCC(C(F)(F)F)C2)cc1S(=O)(=O)N1CCOCC1 (stereo unspecified)	8.0*	-0.9	1.3	0.1	-0.4	-0.8	0.0
COc1ccc(C2=NN(C(=O)CSc3nnc(C)c(=O)n3N)C(c3ccco3)C2)cc1 (stereo unspecified)	12.6*	-2.2	1.4	-2.4	-0.6	1.9	1.2

Compound activity (PubChem BioAssay)
